PubChem BioAssay

Key:
[1] = tested on: Botulinum neurotoxin type F light chain protease (Clostridium botulinum); experiment: Clostridium botulinum type F light chain protease inhibitors, microsphere substrate cleavage, validation (AID 588459); conditions: multiplex microsphere protease substrate cleavage assay, flow cytometry; at 10 µM; stronger effect = higher value
[2] = target: Botulinum neurotoxin type A (Clostridium botulinum) (UniProt P0DPI0); experiment: BoNT/A light chain protease inhibitors, biochemical, multiplex microsphere flow cytometry, validation set (AID 588460); conditions: at 10 µM, stronger effect = higher value
[3] = target: Lethal factor (Bacillus anthracis) (UniProt P15917); experiment: Bacillus anthracis lethal factor inhibition, microsphere flow cytometry protease assay, validation at 10 µM (AID 588461); conditions: multiplex microsphere protease cleavage assay, stronger effect = higher value

Measured: inhibition

COc1ccc(C=NCC2COc3ccccc3O2)cc1OC (stereo unspecified)
inactive: [1] -0.8% | [2] -3.3% | [3] -3.2%

COc1c2c(nc3occc13)C(CC=C(C)C)(OC)C(O)CC2 (stereo unspecified)
inactive: [1] 0.8% | [2] 0.9% | [3] -4.1%

CC(C)NS(=O)(=O)c1ccc(OCC(=O)Nc2cccc(F)c2)cc1
inactive: [1] -3.9% | [2] -0.3% | [3] -0.8%

Cn1c(=O)c2c(ncn2CCO)n(C)c1=O
inactive: [1] 1.2% | [2] -1.8% | [3] 1.7%

CCc1cc2c(=O)c(-c3nc(C)cs3)coc2cc1OC(C)C(=O)NCCO (stereo unspecified)
inactive: [1] -3.3% | [2] -0.8% | [3] -2.1%

C=CCC1(O)C(=O)N2C(=C1C(=O)N1CCOCC1)c1ccccc1CC2(C)C (stereo unspecified)
inactive: [1] -1.7% | [2] -0.2% | [3] 5.7%

CC(C)(C)OC(=O)NCCC(=O)Oc1ccc2ccc(=O)oc2c1
inactive: [1] -1.5% | [2] -0.8% | [3] 0.5%

CC[N+]1(C)CC2CCC(C)(C1)C2(C)C (stereo unspecified)
inactive: [1] 1.1% | [2] -0.5% | [3] 11.8%

Cc1cccc(N2C(=O)C3C(c4ccccc4)OC4(C(=O)c5ccccc5C4=O)C3C2=O)c1 (stereo unspecified)
inactive: [1] 4.6% | [2] 1% | [3] -3.5%

CC1=CC(=O)c2ccccc2C1=O
inactive: [1] -2.1% | [2] -0.1% | [3] 6.7%

CN(CCc1cnn(C)c1)Cc1nc(CC2CC2)no1
inactive: [1] 0.2% | [2] 0.4% | [3] 7%

CCCC1O[C@@H]2C[C@H]3[C@@H]4CCC5=CC(=O)C=C[C@]5(C)[C@H]4[C@@H](O)C[C@]3(C)[C@]2(C(=O)CO)O1 (stereo partly specified)
inactive: [1] 6.3% | [2] 3.4% | [3] 3.4%
